Consider 27 molecules from PubChem BioAssay (NCI).

Structures are written as SMILES. This is part of a sample that, as a whole, favours compounds with a hit. Of some 83,000 tested, about 20% had one in any assay.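 Negative percent growth values reflect cell death: -40 means 40% of the cells present at the start died, and -100 means all died.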 Calls of active or inactive are those of the source. Rule for the calls: active = growth percent below 10; inactive = the rest.

This assay has as its system COLO 205 colon. The assay is described as follows: NCI-60 one-dose screen, 48 h (100 = growth as untreated, 0 = no growth, -100 = all killed). The following applies: 10 µM unless noted.
Take `COc1ccccc1C(=O)/C=C/c1ccccc1`: the growth is 117% (inactive).
In the case of `Cn1cc([C@@H]2Nc3ccc4[nH]ncc4c3[C@H]3[C@H]4CCC(C4)[C@H]32)c(C(F)(F)F)n1` it was 52.7% (inactive).
In the case of `N#Cc1c(N)nc2c(c1N)C(c1ccc(F)cc1)c1ccc(N)cc1O2` (configuration not stated) it was 124% (inactive); in that of `O=C(CN1C=NC2C(N3CCOCC3)=NC=NC21)c1ccc(Br)cc1` (configuration not stated), 112% (inactive); in that of `CCN(CCO)CCNc1ccc(C)c2sc3cc(Cl)ccc3c(=O)c12`, -80.9% (active).
As for `Cc1nn(-c2nc3ccccc3[nH]2)c2c1C(c1ccc(OCC(N)=O)cc1)CC(=O)N2` (configuration not stated), the growth was 117% (inactive).
`COC(=O)/C(CCC=C(C)C)=C1\[C@@H](OC(C)=O)C[C@@]2(C)[C@H]1C[C@@H](O)[C@H]1[C@@]3(C)CC[C@H](NCCO)[C@@H](C)[C@@H]3CC[C@@]12C`: the growth is 103% (inactive).
Turning to `CCCc1c(C)c2sc(=O)[nH]c2[nH]c1=O`, the growth was 113% (inactive).
With `CCCCc1ccc(NS(=O)(=O)c2cc3c4c(c2)CCN4C(=O)CC3)cc1`, the growth is 14.5% (inactive).
To `O=C1/C(=C/c2ccc(O)cc2)COc2ccc(O)cc21` belongs 114% (inactive).
With `Cc1cc(Nc2ccc(OCc3ccccc3)cc2)nc2cc(O)ccc12`, the growth is 21.9% (inactive).
Consider `O=C(c1nc2ccccc2[nH]1)C1[C@@H](c2cccc(O)c2)C2CC3CCCCC3N2[C@@]12C(=O)Nc1cc(Cl)ccc12` (some centres not stated), for which the growth is 63.5% (inactive).
Consider `C#CCn1cc(C=C2C(=O)N(C)C(=O)N(C)C2=O)c2cc(Cl)ccc21`, for which the growth is 122% (inactive).
In the case of `COc1ccc(/C=C2/SC(=O)N(CC(=O)N3CCN(c4cc5c(cc4F)c(=O)c(C(=O)O)cn5C4CC4)CC3)C2=O)cc1` it was 108% (inactive); in that of `CCOC(=O)C1=C(C)N=c2s/c(=C\c3ccccc3O)c(=O)n2C1c1ccc(OC)c2ccccc12` (configuration not stated), -90% (active); in that of `Nc1ccc(-c2ccc(-c3ccccc3N)c3[nH]c4ccccc4c23)cc1`, 13.2% (inactive).
As for `CCOC(=O)c1c2c(n3cccc(Cl)c13)C(=O)c1ncccc1C2=O`, the growth was 73.5% (inactive).
Turning to `O=C(Nc1ccc(C23CC4CC(CC(c5ccccc5)(C4)C2)C3)cc1)c1cccs1`, the growth was 91.4% (inactive).
To `COc1ccccc1N1CCN(C(CNS(=O)(=O)c2ccc(Cl)cc2)c2cccnc2)CC1` (configuration not stated) belongs 108% (inactive); to `CCn1c(-c2nonc2Nc2ccc(OC)cc2)nc2ccccc21`, 124% (inactive).
As for `O=C(Nc1ccc(N2CCNCC2)cn1)c1[nH]ncc1Nc1ncnc2sc3c(c12)CCC3`, the growth was 22.8% (inactive).
To `O=C(/C=C/c1cccc(Cl)c1)OCc1ccc2cc1OCC#C/C=C\C#CCO2` belongs 106% (inactive); to `C[n+]1c2ccccc2nc2ccc(NCCO)cc21`, 68.8% (inactive); to `Cn1c(C(=O)c2cccc3ccccc23)nc2ccccc21`, 12.9% (inactive).
As for `CC/C(=C(\CC)c1ccc(OCC[N+](C)(C)C)cc1)c1ccc(OC)cc1`, the growth was 6.92% (active).
Regarding `O=C(Nc1ccc(F)cc1F)c1cc(I)ccc1O`, the growth is 77.8% (inactive).
In the case of `CC(C)Cn1c2c(c(=S)[nH]c1=O)CCC2` it was 117% (inactive).
